Assay outcomes as filed in PubChem.
ATG4B inh: inhibitors of human ATG4B cysteine protease; inhibition, % at 8.33 µM; AID 504462; ATG4B cleavage of LC3-PLA2, NBD-HPC fluorescence, 1 h; 340,000 tested, 0.51% active; in the data active = inhibition above about 40%
PP5 primary: blocks human protein phosphatase 5 activity. P53041. purified PP5c, OMFP substrate fluorescence. inhibition, % at 6.7 µM. 320,000 tested, 0.18% active;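 active = inhibition above the campaign's mean inhibition across all tested compounds plus 3 SD, cut at about 9.5% in these data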;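 note: 0% = DMSO only and 100% = 100 µM cantharidin control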
PP1 counter: blocks human PP1-alpha phosphatase, a PP5 counter-screen | 320,000 tested, 0.9% active | P62136 | purified PP1alpha, OMFP fluorescence | AID 2235 | inhibition, % at 6.7 µM;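 active = inhibition above the mean inhibition of all tested compounds plus 3 SD, computed separately for each screening campaign, cut at about 15% in these data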
Target sequence (P62136 whole entry, looked up): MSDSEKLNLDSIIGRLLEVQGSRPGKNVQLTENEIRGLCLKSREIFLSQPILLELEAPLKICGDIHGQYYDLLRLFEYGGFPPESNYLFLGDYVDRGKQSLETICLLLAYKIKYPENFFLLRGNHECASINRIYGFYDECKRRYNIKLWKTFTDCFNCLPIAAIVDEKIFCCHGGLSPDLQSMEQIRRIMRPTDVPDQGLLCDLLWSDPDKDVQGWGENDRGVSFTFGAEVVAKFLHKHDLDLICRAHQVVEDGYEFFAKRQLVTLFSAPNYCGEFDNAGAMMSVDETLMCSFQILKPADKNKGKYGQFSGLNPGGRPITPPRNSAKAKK
Cardio protect: protects H9c2 cardiomyocytes from peroxide injury. H2O2 injury protection, ATPLite, 2 h. protection from H2O2 cell death, % at 20 µM. AID 588492. 360,000 tested, 0.63% active;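 active = compounds giving at least 50% protection of heart cells from peroxide-induced death in the single-dose screen, raw or plate-pattern-corrected value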;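 note: 0% = DMSO wells with peroxide and 100% = DMSO wells without peroxide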
ATG4B conf: confirmation of human ATG4B inhibitors; ATG4B protease fluorescent substrate cleavage assay; 320 tested, 92% active; inhibition, % at 8.33 µM; shares compounds with ATG4B inh; in the data active = inhibition above about 39%
PLA2 counter: PLA2 (human) inhibition in ATG4B counter-screen. shares compounds with ATG4B inh. purified PLA2, NBD-C6-HPC fluorescence, 45 min. inhibition, % at 8.33 µM. 1,600 tested, 66% active. AID 588402; in the data active = inhibition above about 50%
Target sequence (P04054 whole entry, looked up): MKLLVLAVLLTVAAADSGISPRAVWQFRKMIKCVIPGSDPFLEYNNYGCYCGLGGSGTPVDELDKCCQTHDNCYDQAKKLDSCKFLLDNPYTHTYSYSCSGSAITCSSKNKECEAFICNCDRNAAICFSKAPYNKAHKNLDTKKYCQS
An asterisk follows results filed as active; x = no result given; ! = not confirmed by another sample. Sampled rows, rich in hits. Any-hit rate of the full collection: about 1.9%.

SMILES | ATG4B inh | PP5 primary | PP1 counter | Cardio protect | PLA2 counter | others
Cc1ccc(S(=O)(=O)Nc2nc3ccccc3nc2N2CCN(c3ccccc3F)CC2)cc1 | 61* | 0 | 0 | -3 | 69*
O=C(Oc1c(-c2ccccc2)oc2ccccc2c1=O)c1ccccc1 | 45* | 3 | 4 | 32 | 64*
N#Cc1c(NC(=O)Cn2c(=O)oc3ccccc32)oc(-c2ccccc2)c1-c1ccccc1 | 50* | 0 | 15 | -16 | 58*
CN(CC1CCCO1)S(=O)(=O)c1ccc(C(=O)Nc2ccc3c(c2)OCO3)cc1 (centres undefined) | 0 | 0 | -3 | -1 | x
Cc1nn(Cc2c(F)c(F)c(F)c(F)c2F)c(C)c1NC(=O)c1ccc(COc2ccc(F)cc2)o1 | 67* | 2 | -1 | -12 | 68*
OCC[C@@H]1C[C@H](O)[C@@H](O)[C@]2(OCCc3cc(Cl)ccc32)O1 | x | x | x | 3 | x
OC(CN1c2ccccc2Sc2ccccc21)Cn1nnc2ccccc21 (centres undefined) | 44* | 6 | 3 | -4 | 65*
CCOc1ccc(NS(=O)(=O)c2ccc(C(=O)NCC(c3ccco3)N3CCCC3)cc2)cc1 (centres undefined) | -20 | 1 | -2 | -5 | x
Cc1nn(Cc2c(F)c(F)c(F)c(F)c2F)c(C)c1NC(=O)c1ccc(COc2cc(Cl)ccc2Cl)cc1 | 62* | 1 | -6 | -3 | 20 | ATG4B conf=44*
COc1ccc(NC(=O)N(C)C[C@@H]2OCc3ccccc3-c3c(n(C)c4ccccc34)C(=O)N([C@H](C)CO)C[C@H]2C)c(OC)c1 | x | x | x | 1 | x
Cc1ccc(NC2=C/C(=N\S(=O)(=O)c3cccs3)c3ccccc3C2=O)c(C)c1 | 56* | 6 | 9 | -22 | 61*
c1cncc(-c2nc(NCCCN3CCOCC3)c3c4c(sc3n2)CCC4)c1 | 40* | 2 | -2 | 34 | 57*
O=C(COC(=O)c1ccccc1Nc1ccccc1)NCc1ccccc1Cl | 49* | 2 | 3 | -7 | 14
Cc1cccc(-n2c(SCc3ccc(C#N)cc3)nnc2-c2c[nH]c3ccccc23)c1 | 51* | -1 | 2 | 2 | 59*
O=C(O)c1oc2ccccc2c1-n1cccc1 | 58* | 4 | 0 | -3 | 57*
Cc1cccc(N2CCN(S(=O)(=O)c3ccc4c(c3)CCN4C(=O)CCC(=O)O)CC2)c1C | 41* | 1 | 0 | -2 | 30
COC(=O)c1ccc(N2CCN(C)CC2)c(NC(=O)c2sc3ccccc3c2Cl)c1 | -14 | 4 | 2 | -23 | x
O=C(Nc1ccccc1Oc1ccccc1)C1=COCCO1 | -5 | 3 | 0 | -2 | x
N=c1c(C(=O)NCc2ccco2)cc2c(=O)n3ccccc3nc2n1Cc1ccccc1 | -4 | 3 | 8 | 13 | x
C[C@H]1CN([C@@H](C)CO)C(=O)c2cc(NC(=O)NC3CCCCC3)ccc2O[C@H]1CN(C)C(=O)Nc1ccc(C(F)(F)F)cc1 | 62* | x | x | -4 | 74*
Cc1ccc(-c2nnc(Nc3ccc(CC(N)=O)cc3)c3ccccc23)cc1S(=O)(=O)NCC1CCCO1 (centres undefined) | 90* | 1 | -5 | 7 | 89*
Cc1ccnc(NS(=O)(=O)c2ccc3ccccc3c2)n1 | 7 | 2 | -1 | 12 | x
O=C(O)c1cc([N+](=O)[O-])ccc1NCc1ccccc1Cl | 48* | -1 | 2 | 1 | 45 | ATG4B conf=64*
Cc1cccc(C)c1NS(=O)(=O)c1ccc(NC(=O)c2ccc(Cl)c([N+](=O)[O-])c2)cc1 | 49* | 5 | 1 | -22 | 43
Cc1nc2nc(C)c(NS(=O)(=O)c3ccc(CC(C)C)cc3)c(=O)n2[nH]1 | 2 | -2 | 0 | 6 | x
SMILES | ATG4B inh | PP5 primary | PP1 counter | Cardio protect | PLA2 counter | others
O=S(=O)(Nc1nc2ccccc2nc1N1CCc2ccccc2C1)c1ccc(Cl)cc1 | 40* | -1 | 0 | -12 | 4 | ATG4B conf=85*
CCc1ccc(OCCCCCn2ccnc2)cc1 | -10 | x | x | -8 | x
O=C(CN(C(=O)c1csnn1)c1ccc(F)c(Cl)c1)NC1CCCC1 | 4 | 2 | 3 | 8 | x
COc1cc(-c2csc(C)n2)ccc1O | 11 | 2 | -1 | -1 | x
O=C1N[C@@H](c2ccccc2)COC(=O)[C@@H](Cc2ccc(F)cc2)C/C=C\C[C@@H]1CC(=O)N(CCO)Cc1ccccc1 | 50* | x | x | 2 | 54*
Cc1ccc(C(=O)O/N=C2\CCCc3ccccc32)cc1 | 43* | 0 | 2 | -22 | 48 | ATG4B conf=58*
O=[N+]([O-])c1ccc(N/N=C/c2c[nH]c3ccccc23)c(S(=O)(=O)Nc2ccc(Cl)cc2)c1 | 42* | 1 | 1 | -28 | 53*
c1ccc(CSc2nnc3c(n2)OC(c2ccco2)Nc2ccccc2-3)cc1 (centres undefined) | 42* | 3 | 2 | 12 | 8 | ATG4B conf=96*
CCC(=O)N(Cc1cc2ccccc2[nH]c1=O)c1ccccc1OC | 1 | 1 | -5 | 3 | x
Cc1ccc(-c2cnc3c(c2)C(=O)N([C@H](C)CO)C[C@@H](C)[C@@H](CN(C)C(=O)Cc2ccccc2)O3)cc1 | x | x | x | -6 | x
CC(C)Cc1ccc(CN2CCCC(NC(=O)c3ccnn3C)C2)cc1 (centres undefined) | 42* | -1 | -4 | -10 | 49
COc1ccc(C=NNc2ccc(S(=O)(=O)Nc3ccccc3C(=O)O)cc2[N+](=O)[O-])c(OC)c1 | 48* | x | x | -4 | 49
C/C(=N/Nc1ccc([N+](=O)[O-])cc1)c1c[nH]c2ccccc12 | 46* | x | x | -14 | 50
CCc1ccc2c(c1)C(c1ccncc1)=NNC(c1ccccc1)=N2 | 48* | 0 | -1 | 11 | 59*
O=C(COC(=O)c1ccccc1Nc1ccccc1)NCc1ccccc1 | 1 | -1 | 2 | -5 | x
COc1cc(OC)cc(C(=O)N[C@H](C(=O)OCC(=O)c2ccc(C)c([N+](=O)[O-])c2)C(C)C)c1 | -5 | x | x | 3 | x
C=CCn1c(C)nnc1SCC(=O)N1CCN(S(=O)(=O)c2ccccc2)CC1 | 2 | 1 | 1 | 0 | x
Cc1nn(-c2ccccc2)c2nc(-c3ccncc3)cc(C(=O)NCc3ccco3)c12 | -2 | 2 | 3 | 22 | x
O=C(O)CCn1cc(/C=C\C(=O)c2ccc(Cl)cc2)c(-c2cccc(Br)c2)n1 | 46* | 1 | 7 | 6 | 45 | ATG4B conf=69*
COc1ccc(-n2ccn3c(CCC(=O)N4CCN(c5cccc(C)c5C)CC4)nnc3c2=O)cc1 | 0 | 0 | 0 | 3 | x
O=C(CN1C(=O)/C(=C/c2ccco2)SC1=S)Nc1ccc(C(=O)O)c(O)c1 | 62* | 0 | 8 | -2 | 20 | ATG4B conf=57*
O=C(c1ccc(Cl)cc1)N1CCOc2ccccc21 | -3 | x | x | -13 | x
CC1CC(C)CN(C(=O)C2CCN(S(=O)(=O)c3c(Cl)cccc3Cl)CC2)C1 (centres undefined) | 29 | -1 | -1 | 0 | x
COCCCNC(=O)CCC(=O)NNc1nc2ccccc2c2nc(-c3ccccc3)nn12 | 0 | 2 | -3 | 10 | x
Cc1ccc(S(=O)(=O)/N=C2/NC(=O)/C(=C\c3cc(Br)cc(Br)c3O)S2)cc1 | 73* | x | x | -1 | 60*
O=S(=O)(c1ccc2c(c1)C(O)c1ccccc1CC2)C(F)(F)F (centres undefined) | 40* | 6 | 3 | -10 | 60*
N#Cc1c(-c2cccc(Br)c2)cc(-c2ccco2)[nH]c1=O | x | 1 | 2 | -6 | 41
COc1ccc(C(=O)Nc2ccccc2C(=O)NCCN2CCOCC2)cc1OC | -9 | 1 | -5 | -3 | x
